Source: PubChem BioAssay (National Center for Advancing Translational Sciences (NCATS))
Only some compounds are listed: those with a hit (about 8.8% of all), similar ones and a draw of the others.
IL-1B inflam inh: blocks inflammasome-driven IL-1 beta release; THP-1 LPS/ATP IL-1B secretion, AlphaLISA, 16 h; active compounds read low; activity change, % at 57.5 µM; hit rate 4.7% among 360,000; AID 743279; in the data active = activity change below about -50%; inconclusive = mostly about -30% to -49%
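Secreted IL-1B measured by AlphaLISA bead assay after 16 h compound exposure of THP-1 cells; compounds (final up to 57.5 uM) added 1 h before LPS (250 ng/mL) and ATP (1.25 mM) stimulation; lower signal means less secretion.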
HT1080-NT tox: kills 2HG-producing HT-1080-NT fibrosarcoma cells; HT-1080-NT fibrosarcoma viability, CellTiter-Glo ATP luminescence, 48 h; hit rate 1.6% among 360,000; Potency, µM (top dose mostly 46.1 µM), inactives show at the top dose activity, negative = less viability, most hits filed as cytotoxic;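 note: NT is the 2HG producing partner of a matched IDH1 knockdown line; potency is the fitted concentration of half-maximal effect; 0% = DMSO-treated cells and -100% = media-only wells without cells; nearly all actives have a fitted effect of over 55% in size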
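Viability by CellTiter-Glo luminescence after 48 h compound exposure at 37C of HT-1080-NT cells (750/well, RPMI, 5% FBS). % activity scaled between DMSO wells and medium-only wells, then curve-fitted and categorized by curve class.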
HT1080 IDH1KD tx: toxicity to HT-1080 IDH1 knockdown cells (counter line). HT-1080 IDH1 knockdown viability, ATP luminescence, 48 h. hit rate 2% among 360,000. Potency, µM (top dose mostly 46.1 µM), for the others: at the top dose activity, negative = toxicity, hits mostly cytotoxic. AID 686971;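 note: potency is the fitted concentration of half-maximal effect; 0% = DMSO wells and -100% = cell-free medium wells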
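Assay cells: HT-1080 with IDH1 knockdown, 750 per well, RPMI/5% FBS. Exposure: 48 h at 37 °C following 2 h pre-incubation. Read: CellTiter-Glo luminescence; fitted concentration-response, curve class assigned.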
KB-3-1 cytotox: KB-3-1 parental cell cytotoxicity | KB-3-1 viability, CellTiter-Glo ATP luminescence, 72 h | Potency, µM (series often up to 46.1 µM), most hits filed as cytotoxic | hit rate 1.4% among 400,000 | AID 1347075; note: potency is the fitted concentration of half-maximal effect; nearly all actives have a fitted effect of over 60% in size
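Multi-concentration cytotoxicity screen in KB-3-1 cells grown in DMEM lacking phenol red with 10% FBS. After 72 h at 37 °C with compound, ATP-dependent luminescence was recorded.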
KB-V1 cytotox: KB-V1 MDR subline cytotoxicity | AID 1347076 | hit rate 3.4% among 400,000 | Potency, µM (highest dose often 46.1 µM), hits mostly cytotoxic | KB-V1 MDR cells viability, CellTiter-Glo, 72 h; note: potency is the fitted concentration of half-maximal effect; nearly all actives have a fitted effect of over 60% in size
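KB-V1 cells (P-gp-expressing MDR subline of KB-3-1) in phenol-red-free DMEM with 10% FBS were exposed to library compounds over a concentration series for 72 h at 37 degrees C. Viability read by CellTiter-Glo luminescence; concentration-effect curves fitted after normalization.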
Active calls of the source: *; i = inactive; ? = inconclusive; · = no result given; [ ] = remark or other dose. Unless noted, calls come from the whole dose curve; as a rule, active = well fitted curve in the direction sought with a large enough effect; inconclusive = small, poorly fitted or top-dose-only effect, or another doubt; inactive = no such curve, though single readings can be large; an effect the other way counts as inactive or inconclusive. Unless noted, % is set by controls: 0 for no effect and ±100 for the full control effect.

SMILES | IL-1B inflam inh | HT1080-NT tox | HT1080 IDH1KD tx | KB-3-1 cytotox | KB-V1 cytotox
Cc1ccc(S(=O)(=O)CCC(=O)OCC(=O)NC(=O)c2ccccc2)cc1 | 3 | 4% | 4% | i | i
CCCN(CCC)S(=O)(=O)c1ccc(N2CCCC2=O)c([N+](=O)[O-])c1 | 2 | 9% | 5% | i | 21µM*
CN(Cc1ccccc1F)c1cc2c(c3c1ccn3C)C1CCC2C1 (configuration not stated) | 0 | -8% | -10% | i | i
CCCCn1nnnc1C(c1ccccc1)N1CCN(c2cc(C)ccc2C)CC1 (configuration not stated) | -4 | -23% | ? | i | ?
CSc1ccc(/C=C/C(=O)c2c(O)cc(C)oc2=O)cc1 | -20 | 0% | 1% | ? | i
Nc1nc2n(n1)C(c1cccs1)CC(c1ccc(F)cc1)N2 (configuration not stated) | -8 | 2% | 4% | i | i
CCn1nc(C)cc1C(=O)N1CCCC(N2CCN(Cc3ccc4c(c3)OCO4)CC2)C1 (configuration not stated) | 32 | 2% | 7% | i | i
O=P(c1ccccc1)(c1ccccc1)c1cc(S(=O)(=O)O)ccc1O | 4 | 2% | 7% | i | i
CCOC(=O)Cn1c(=O)n(C2CCCCC2)c2nc(-c3c(F)cccc3Cl)nc(C(N)=O)c21 | · | · | · | ? | 18µM*
CN(C)C(=O)c1ccc(NC(=O)c2cccc(S(=O)(=O)N3CCN(Cc4ccccc4)CC3)c2)cc1 | -2 | -5% | -7% | i | i
Cc1cc(C)c2c(N)c3cccc(C)c3nc2n1 | -99* | 10µM* | 9.2µM* | 7.3µM* | 8.2µM*
Cc1sc2nc(CSc3ccccc3)nc(N3CCN(C)CC3)c2c1C | · | ? | ? | ? | i
COc1cc(/C=N/Nc2nc3ccccc3s2)ccc1OC(=O)c1ccccc1F | -71* | -18% | ? | ? | ?
COc1ccc(C(=O)/C(C#N)=N/Nc2cccc([N+](=O)[O-])c2)cc1 | -13 | ? | 23µM* | ? | 5.8µM*
Nc1[nH]n(-c2ccccc2)c(=O)c1N=Nc1ccc2c(c1)OCO2 | -10 | -20% | ? | ? | i
Oc1ccccc1N1CCN(Cc2ncc(-c3ccccc3)o2)CC1 | -53* | -20% | -14% | i | i
COc1ccccc1C(=O)NC(=O)COC(=O)c1nc(Cl)ccc1Cl | -1 | 8% | 5% | i | i
O=C1C=C(NCc2ccccc2)CCC1 | 0 | 8% | 1% | i | i
CCCN(C(=O)c1c(C)oc2ncn(CC(C)C)c(=O)c12)c1ccccc1C | · | · | · | i | i
CCCCn1c(N)c(N(CCOC)C(=O)c2ccc(-n3c(C)ccc3C)cc2)c(=O)[nH]c1=O | -14 | 3% | -7% | i | i
COCCOC(=O)c1[nH]c2c(c1C)C(=O)CC(c1cc(OC)ccc1OC)C2 (configuration not stated) | 36 | 12µM* | 12µM* | 8.2µM* | ?
O=c1c2ccccc2nc(/C=C/c2c[nH]c3ccccc23)n1CCO | -92* | ? | ? | i | ?
CCOc1ccc(OCc2ccc(C(=O)NN=Cc3ccc[nH]3)cc2)cc1 | ? | 0.65µM* | ? | 2.3µM* | i
O=C(CN1CCN(c2ccccc2O)CC1)NC(c1ccccc1)c1ccccc1 | -4 | -6% | -1% | i | 4.1µM*
CN(Cc1nc(-c2ccncc2)no1)S(=O)(=O)c1ccc(Br)cc1 | 11 | -1% | -2% | i | 15µM*
SMILES | IL-1B inflam inh | HT1080-NT tox | HT1080 IDH1KD tx | KB-3-1 cytotox | KB-V1 cytotox
Cc1ccccc1-n1c(=O)n(Cc2ccco2)c(=O)c2[nH]cnc21 | -1 | 3% | -2% | i | i
c1ccc(-n2c(SCc3nc(-c4cccs4)no3)nnc2-c2ccco2)cc1 | -75* | ? | 13% | i | ?
C(=C\c1ccccc1)/CSc1nnc(-c2ccccn2)n1Cc1ccco1 | 16 | 5.8µM* | 4.1µM* | 5.8µM* | ?
CCN1CCN(C(=O)C2CCC(=O)N(Cc3cccc(C(F)(F)F)c3)C2)CC1 (configuration not stated) | i | 3% | 12% | i | i
O=C(CN1CCC(n2nnc3cc(F)ccc32)CC1)NCc1ccco1 | 10 | 18% | 10% | i | i
CC(C)Cn1nc(C(=O)NCc2ccccc2CN2CCCC2)c2ccccc2c1=O | ? | -1% | 0% | i | 5.8µM*
COc1cc(C(=O)N=c2sc3c(C)ccc(OC)c3n2C)cc(OC)c1OC | 43 | 11% | 0% | ? | i
Cc1ccc(C(=O)COC(=O)c2cccc(NC(=O)c3ccc([N+](=O)[O-])cc3[N+](=O)[O-])c2)cc1 | ? | ? | ? | ? | 18µM*
CN(C(=O)c1cc(-n2cnnc2)ccc1Cl)c1ccccc1 | 0 | 14% | 4% | i | i
CC(CCCN(C)C)C(Cc1ccccc1)c1ccccc1 (configuration not stated) | -66* | ? | 16µM* | i | i
O=C(CCn1c(=O)[nH]c2ccsc2c1=O)N1CCN(c2cccc(Cl)c2)CC1 | -10 | -1% | ? | 21µM* | i
O=c1c2ccccc2nc(/C=C/c2cc(Br)ccc2O)n1CCO | -98* | -13% | -17% | ? | ?
Cc1ccc(Nc2nc(NCc3ccco3)nc3nccnc23)c(C)c1 | · | · | · | i | i
COc1ccc(C=NNC(=S)NC23CC4CC(CC(C4)C2)C3)cc1OC | -8 | 0% | -1% | ? | 2.9µM*
C=Cc1ccc(CSc2nc(-c3ccc(Cl)cc3)nc3c2Cc2c(CO)cnc(C)c2O3)cc1 | · | · | · | i | i
Cc1cc(C)c(NS(=O)(=O)c2ccc(NC(=O)CCC(=O)O)cc2)c(C)c1 | -9 | 30% | ? | i | i
CCOC(=O)C1=C(C)NC(=O)CC1c1ccccc1 (configuration not stated) | -3 | 11% | 9% | i | i
CN(C)CCNc1ncnc2c1sc1nc(N3CCOCC3)c3c(c12)CC(C)(C)SC3 | -80* | ? | ? | ? | ?
COc1ccccc1NC(=O)c1ccc(NC(=O)c2ccco2)cc1 | -75* | -6% | -2% | i | i
Cc1ccccc1N=C1NN=C(c2ccccc2F)CS1 | -6 | ? | -24% | i | i
O=C(CN1C(=O)C2CCCCN2c2ccc(C(=O)N3CCCC3)cc21)NCc1ccc(F)cc1 (configuration not stated) | · | · | · | i | i
CCn1ccnc1CN(C)Cc1cn(-c2ccccc2)nc1-c1ccc(OC)cc1F | -74* | -19% | -30% | i | i
CCC(C)Sc1cc(-c2nc3cc(C)ccn3c2NC2CCCCC2)ccc1OC (configuration not stated) | -81* | 21µM* | ? | ? | 21µM*
CC1(C)CN=C(N(Cc2ccccc2)C(=O)Nc2ccccc2)S1 | -10 | 13% | 18% | i | i
